{"source": "paper PMC13541613", "about": "“GHT-SELEX demonstrates unexpectedly high intrinsic sequence specificity and complex DNA binding of many human transcription factors”"}
{"target": "ZNF721 full-length (Homo sapiens, UniProt Q8TF20-2 1-923)", "sequence (Q8TF20 other isoform, or with tags, fused parts or gaps)": "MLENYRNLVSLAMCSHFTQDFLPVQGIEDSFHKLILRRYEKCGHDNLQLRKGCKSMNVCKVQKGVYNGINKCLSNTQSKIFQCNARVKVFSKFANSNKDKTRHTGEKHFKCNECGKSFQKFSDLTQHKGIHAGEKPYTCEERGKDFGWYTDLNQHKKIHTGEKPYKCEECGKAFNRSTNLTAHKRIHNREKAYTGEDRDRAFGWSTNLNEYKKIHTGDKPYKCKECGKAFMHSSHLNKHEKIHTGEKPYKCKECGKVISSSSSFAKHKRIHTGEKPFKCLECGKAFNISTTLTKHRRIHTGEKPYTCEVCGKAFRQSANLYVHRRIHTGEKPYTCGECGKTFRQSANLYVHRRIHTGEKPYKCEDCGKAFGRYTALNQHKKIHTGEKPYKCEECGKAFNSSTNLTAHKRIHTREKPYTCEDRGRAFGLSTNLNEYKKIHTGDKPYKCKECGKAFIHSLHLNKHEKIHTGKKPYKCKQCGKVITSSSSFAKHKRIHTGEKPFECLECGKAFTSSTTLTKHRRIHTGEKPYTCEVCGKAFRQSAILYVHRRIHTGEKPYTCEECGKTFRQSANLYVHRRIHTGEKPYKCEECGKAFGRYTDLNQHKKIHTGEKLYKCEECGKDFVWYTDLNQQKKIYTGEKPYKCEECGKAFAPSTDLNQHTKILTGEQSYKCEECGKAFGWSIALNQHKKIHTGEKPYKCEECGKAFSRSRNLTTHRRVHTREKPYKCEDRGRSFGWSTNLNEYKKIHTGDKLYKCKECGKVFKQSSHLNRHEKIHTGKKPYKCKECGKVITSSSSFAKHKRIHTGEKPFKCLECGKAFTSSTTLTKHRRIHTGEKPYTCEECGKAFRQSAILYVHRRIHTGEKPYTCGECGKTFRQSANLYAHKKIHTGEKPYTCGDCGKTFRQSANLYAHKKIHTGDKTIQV", "assay": "HT-SELEX; 20 mM HEPES pH 7, 140 mM KCl, 5 mM NaCl, 1 mM K2HPO4, 2 mM MgSO4, 100 uM EGTA, ZnSO4, 0.1% Tween20; room temperature, 1 h; high values mean tight binding", "settings": "protein: ivt; tags: eGFP (N-terminal); dsDNA, one strand shown", "summary_of_the_method": "(§1)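 In HEPES/KCl low-stringency buffer with Tween20, a bead-immobilised tagged transcription factor (full-length or DNA-binding-domain fragment, from HEK293 lysate or cell-free extract) was incubated with a randomized 40-base DNA library for 1 h at room temperature. DNA retained after washing was heat-eluted, amplified by PCR over successive cycles and Illumina-sequenced, giving ~3 million 60 bp reads per sample. The reported binding signal, a relative k-mer count in those selected reads, rises with tighter binding.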", "units": {"binding signal": "relative 10-mer count"}}
{"sequence": "TAAAAAAACA", "binding signal": 0.162}
{"sequence": "AAGGGGTGGG", "binding signal": 0.102}
{"sequence": "CCCCCCGTCC", "binding signal": 0.134}
{"sequence": "CCACCCAACC", "binding signal": 0.151}
{"sequence": "ACCCACCCGC", "binding signal": 0.102}
{"sequence": "CCACCCCTCC", "binding signal": 0.209}
{"sequence": "ACCCACCTCC", "binding signal": 0.125}
{"sequence": "GTATGAAGCA", "binding signal": 0.171}
{"sequence": "CCCCCGCCCG", "binding signal": 0.109}
{"sequence": "CAAAACAGCA", "binding signal": 0.21}
{"sequence": "AGGCAACACT", "binding signal": 0.174}
{"sequence": "AAAGCAGCCC", "binding signal": 0.134}
{"sequence": "GCCCCAACCC", "binding signal": 0.105}
{"sequence": "CTCCCGCCCC", "binding signal": 0.136}
{"sequence": "GTGGGTGGGA", "binding signal": 0.137}
{"sequence": "CCCAACCCAC", "binding signal": 0.149}
{"sequence": "CCCCCGCCAC", "binding signal": 0.176}
{"sequence": "ACAAAAAAAC", "binding signal": 0.151}
{"sequence": "AAAAGCAGTC", "binding signal": 0.111}
{"sequence": "ACACCCCACC", "binding signal": 0.13}
{"sequence": "AAAAAAAAGA", "binding signal": 0.116}
{"sequence": "GCCCACCCAC", "binding signal": 0.168}
{"sequence": "CCACCCACAC", "binding signal": 0.152}
{"sequence": "CCCTCCCGCC", "binding signal": 0.161}
{"sequence": "AAAGGCATAC", "binding signal": 0.129}
{"sequence": "ACCTCCCCCC", "binding signal": 0.151}
{"sequence": "AAAAACAAGC", "binding signal": 0.123}
{"sequence": "ACCACCCCGC", "binding signal": 0.104}
{"sequence": "CCACCCTCAC", "binding signal": 0.103}
{"sequence": "CCCCACCCCC", "binding signal": 0.447}
{"sequence": "CCACCACCCC", "binding signal": 0.455}
{"sequence": "CACCCTCCCC", "binding signal": 0.212}
{"sequence": "CACCACCCCA", "binding signal": 0.222}
{"sequence": "CCCCACCCGC", "binding signal": 0.186}
{"sequence": "CTCCCACCAC", "binding signal": 0.11}
{"sequence": "CCCCGCCCTC", "binding signal": 0.146}
{"sequence": "GCACCCACCC", "binding signal": 0.107}
{"sequence": "CAACCCCCCC", "binding signal": 0.131}
{"sequence": "AGCATATCCA", "binding signal": 0.107}
{"sequence": "CCCCCCGCCA", "binding signal": 0.113}
{"target": "ZNF721 DBD1 (Homo sapiens, UniProt Q8TF20-2 29-461)", "sequence (Q8TF20 17-449)": "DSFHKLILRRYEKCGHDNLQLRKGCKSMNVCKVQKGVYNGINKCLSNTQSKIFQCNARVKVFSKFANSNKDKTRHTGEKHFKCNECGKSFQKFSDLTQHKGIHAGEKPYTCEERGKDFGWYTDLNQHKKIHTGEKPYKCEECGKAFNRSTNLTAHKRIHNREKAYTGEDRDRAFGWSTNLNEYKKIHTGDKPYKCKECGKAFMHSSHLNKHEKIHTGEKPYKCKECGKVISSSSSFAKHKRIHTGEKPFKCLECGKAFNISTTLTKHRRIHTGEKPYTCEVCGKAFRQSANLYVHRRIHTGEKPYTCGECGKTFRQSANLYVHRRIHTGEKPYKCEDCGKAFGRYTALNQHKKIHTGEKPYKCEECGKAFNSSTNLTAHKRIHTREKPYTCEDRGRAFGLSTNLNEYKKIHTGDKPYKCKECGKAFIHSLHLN", "assay": "HT-SELEX; 20 mM HEPES pH 7, 140 mM KCl, 5 mM NaCl, 1 mM K2HPO4, 2 mM MgSO4, 100 uM EGTA, ZnSO4, 0.1% Tween20; room temperature, 1 h; high values mean tight binding", "settings": "protein: ivt; tags: eGFP (N-terminal); dsDNA, one strand shown", "summary_of_the_method": "as §1", "units": {"binding signal": "relative 10-mer count"}}
{"sequence": "TAAAAAAACA", "binding signal": 0.00234}
{"sequence": "AAGGGGTGGG", "binding signal": 0.00546}
{"sequence": "CCCCCCGTCC", "binding signal": 0.00491}
{"sequence": "CCACCCAACC", "binding signal": 0.00674}
{"sequence": "ACCCACCCGC", "binding signal": 0.00316}
{"sequence": "CCACCCCTCC", "binding signal": 0.0108}
{"sequence": "ACCCACCTCC", "binding signal": 0.00505}
{"sequence": "GTATGAAGCA", "binding signal": 0.261}
{"sequence": "CCCCCGCCCG", "binding signal": 0.00372}
{"sequence": "CAAAACAGCA", "binding signal": 0.00119}
{"sequence": "AGGCAACACT", "binding signal": 0.00697}
{"sequence": "AAAGCAGCCC", "binding signal": 0.00225}
{"sequence": "GCCCCAACCC", "binding signal": 0.00376}
{"sequence": "CTCCCGCCCC", "binding signal": 0.00596}
{"sequence": "GTGGGTGGGA", "binding signal": 0.00729}
{"sequence": "CCCAACCCAC", "binding signal": 0.0056}
{"sequence": "CCCCCGCCAC", "binding signal": 0.00679}
{"sequence": "ACAAAAAAAC", "binding signal": 0.00188}
{"sequence": "AAAAGCAGTC", "binding signal": 0.00225}
{"sequence": "ACACCCCACC", "binding signal": 0.00413}
{"sequence": "AAAAAAAAGA", "binding signal": 0.00757}
{"sequence": "GCCCACCCAC", "binding signal": 0.0061}
{"sequence": "CCACCCACAC", "binding signal": 0.00734}
{"sequence": "CCCTCCCGCC", "binding signal": 0.00716}
{"sequence": "AAAGGCATAC", "binding signal": 0.00142}
{"sequence": "ACCTCCCCCC", "binding signal": 0.00578}
{"sequence": "AAAAACAAGC", "binding signal": 0.0116}
{"sequence": "ACCACCCCGC", "binding signal": 0.00358}
{"sequence": "CCACCCTCAC", "binding signal": 0.00427}
{"sequence": "CCCCACCCCC", "binding signal": 0.0179}
{"sequence": "CCACCACCCC", "binding signal": 0.0194}
{"sequence": "CACCCTCCCC", "binding signal": 0.00945}
{"sequence": "CACCACCCCA", "binding signal": 0.00803}
{"sequence": "CCCCACCCGC", "binding signal": 0.00651}
{"sequence": "CTCCCACCAC", "binding signal": 0.00752}
{"sequence": "CCCCGCCCTC", "binding signal": 0.00601}
{"sequence": "GCACCCACCC", "binding signal": 0.00523}
{"sequence": "CAACCCCCCC", "binding signal": 0.00431}
{"sequence": "AGCATATCCA", "binding signal": 0.0108}
{"sequence": "CCCCCCGCCA", "binding signal": 0.00445}
{"target": "ZNF721 DBD2 (Homo sapiens, UniProt Q8TF20-2 395-923)", "sequence (Q8TF20 383-911)": "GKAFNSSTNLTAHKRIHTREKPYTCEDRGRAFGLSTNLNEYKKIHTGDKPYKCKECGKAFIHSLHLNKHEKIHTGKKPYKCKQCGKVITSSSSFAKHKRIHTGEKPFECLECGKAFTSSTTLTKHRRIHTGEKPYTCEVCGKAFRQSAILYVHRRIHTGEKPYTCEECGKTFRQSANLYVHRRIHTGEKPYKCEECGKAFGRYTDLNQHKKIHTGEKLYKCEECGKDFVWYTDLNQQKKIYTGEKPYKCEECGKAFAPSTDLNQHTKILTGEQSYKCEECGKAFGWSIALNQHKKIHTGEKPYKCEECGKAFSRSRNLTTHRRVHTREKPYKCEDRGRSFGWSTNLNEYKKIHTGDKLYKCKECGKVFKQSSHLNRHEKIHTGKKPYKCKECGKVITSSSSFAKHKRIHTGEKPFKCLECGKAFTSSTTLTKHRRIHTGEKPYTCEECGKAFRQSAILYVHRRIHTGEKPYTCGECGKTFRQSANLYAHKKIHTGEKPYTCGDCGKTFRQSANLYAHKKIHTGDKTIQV", "assay": "HT-SELEX; 20 mM HEPES pH 7, 140 mM KCl, 5 mM NaCl, 1 mM K2HPO4, 2 mM MgSO4, 100 uM EGTA, ZnSO4, 0.1% Tween20; room temperature, 1 h; high values mean tight binding", "settings": "protein: ivt; tags: eGFP (N-terminal); dsDNA, one strand shown", "summary_of_the_method": "as §1", "units": {"binding signal": "relative 10-mer count"}}
{"sequence": "TAAAAAAACA", "binding signal": 0.134}
{"sequence": "AAGGGGTGGG", "binding signal": 0.00395}
{"sequence": "CCCCCCGTCC", "binding signal": 0.00288}
{"sequence": "CCACCCAACC", "binding signal": 0.00551}
{"sequence": "ACCCACCCGC", "binding signal": 0.00276}
{"sequence": "CCACCCCTCC", "binding signal": 0.00491}
{"sequence": "ACCCACCTCC", "binding signal": 0.00527}
{"sequence": "GTATGAAGCA", "binding signal": 0.00132}
{"sequence": "CCCCCGCCCG", "binding signal": 0.00192}
{"sequence": "CAAAACAGCA", "binding signal": 0.205}
{"sequence": "AGGCAACACT", "binding signal": 0.391}
{"sequence": "AAAGCAGCCC", "binding signal": 0.133}
{"sequence": "GCCCCAACCC", "binding signal": 0.00168}
{"sequence": "CTCCCGCCCC", "binding signal": 0.00192}
{"sequence": "GTGGGTGGGA", "binding signal": 0.00563}
{"sequence": "CCCAACCCAC", "binding signal": 0.00515}
{"sequence": "CCCCCGCCAC", "binding signal": 0.0036}
{"sequence": "ACAAAAAAAC", "binding signal": 0.0972}
{"sequence": "AAAAGCAGTC", "binding signal": 0.105}
{"sequence": "ACACCCCACC", "binding signal": 0.00204}
{"sequence": "AAAAAAAAGA", "binding signal": 0.0612}
{"sequence": "GCCCACCCAC", "binding signal": 0.00983}
{"sequence": "CCACCCACAC", "binding signal": 0.00635}
{"sequence": "CCCTCCCGCC", "binding signal": 0.00503}
{"sequence": "AAAGGCATAC", "binding signal": 0.123}
{"sequence": "ACCTCCCCCC", "binding signal": 0.00216}
{"sequence": "AAAAACAAGC", "binding signal": 0.0483}
{"sequence": "ACCACCCCGC", "binding signal": 0.00252}
{"sequence": "CCACCCTCAC", "binding signal": 0.00791}
{"sequence": "CCCCACCCCC", "binding signal": 0.00419}
{"sequence": "CCACCACCCC", "binding signal": 0.00419}
{"sequence": "CACCCTCCCC", "binding signal": 0.00312}
{"sequence": "CACCACCCCA", "binding signal": 0.00683}
{"sequence": "CCCCACCCGC", "binding signal": 0.003}
{"sequence": "CTCCCACCAC", "binding signal": 0.00599}
{"sequence": "CCCCGCCCTC", "binding signal": 0.00216}
{"sequence": "GCACCCACCC", "binding signal": 0.00479}
{"sequence": "CAACCCCCCC", "binding signal": 0.00252}
{"sequence": "AGCATATCCA", "binding signal": 0.102}
{"sequence": "CCCCCCGCCA", "binding signal": 0.00372}
